The values below come from PubChem BioAssay (NCI).

The panel holds about 79,000 compounds, 15% with a hit somewhere; the sample as a whole holds those more often. Values without a mark were called inactive. Calls of active or inactive are those of the source. Rule as the data show it: active = growth inhibition above about 70%; inactive = the rest.

The nature of assay [1]: NCI Yeast Anticancer Drug Screen. Data for the rad50 strain (AID 155).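 Also: 0% = growth of vehicle-only cultures of the same strain.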 The note with it: S. cerevisiae rad50 strain growth inhibition; at 50.0 µM; hits give high values. In a few lines: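 Compounds were tested on a yeast strain with an engineered DNA damage repair alteration; the reported value is growth inhibition normalised to vehicle treatment.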
A short description of assay [2]: NCI Yeast Anticancer Drug Screen. Data for the mec2-1 strain (AID 157). As to conditions: S. cerevisiae mec2-1 strain, at 50.0 µM, hits give high values. In a few lines:
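Mutant yeast (mec2-1) grown with compound; growth inhibition relative to vehicle control reported.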

Assay [3] can be described thus: NCI Yeast Anticancer Drug Screen. Data for the sgs1 mgt1 strain (AID 161).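 Also: 0% = growth of cultures given vehicle only.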 The note with it: S. cerevisiae sgs1 mgt1 strain, at 50.0 µM, hits give high values. In a few lines:
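Growth of a repair-deficient yeast mutant was monitored after compound treatment and expressed as inhibition relative to vehicle-treated cultures.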

Assay [4] can be described thus: NCI Yeast Anticancer Drug Screen. Data for the cln2 rad14 strain (AID 165).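 Also: 0% = growth equal to vehicle treated cultures.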 As to conditions: S. cerevisiae cln2 rad14 strain, at 50.0 µM, hits give high values. In a few lines: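 Readout is yeast growth inhibition versus vehicle-treated controls, using a strain with cln2 and rad14 alterations exposed to compound.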
Assay [5] in a line: NCI Yeast Anticancer Drug Screen. Data for the mlh1 rad18 strain (AID 175). The note with it: S. cerevisiae mlh1 rad18 strain growth inhibition; at 50.0 µM; hits give high values. In a few lines:
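Genetically defined yeast (DNA repair-deficient) exposed to compounds; growth inhibition determined relative to vehicle.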

Assay [6] is described as follows: NCI Yeast Anticancer Drug Screen. Data for the bub3 strain (AID 167). The note with it: S. cerevisiae bub3 mutant strain, at 50.0 µM, hits give high values. In a few lines:
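Growth of a checkpoint-deficient yeast mutant is measured after compound exposure. Values represent inhibition relative to vehicle.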

Consider `CC(C)C1NC(=O)c2ccccc2S1` (centres undefined), for which the growth inhibition was 27.8% in assay [1]; -15.9% in assay [2]; -3.55% in assay [3]; 26.1% in assay [4]; 44% in assay [5].
With `O=C1OCc2cccc3c2-c2c1cccc2C(=O)OC3`, the growth inhibition in assay [1] was -3%; in assay [2], -5.7%; in assay [3], -4.8%; in assay [4], 16.2%; in assay [5], 6.7%.
On to `c1ccc(-c2coc(-c3ccccc3)n2)cc1`, for which the growth inhibition in assay [1] is 1.15%; in assay [2], 8.65%; in assay [3], 3.25%; in assay [4], -2%; in assay [6] it was -5.15%; in assay [5] it was -10.2%.
As for `CCOC(=O)C(Cc1ccc(OCc2ccccc2)c(OCc2ccccc2)c1)(NC=O)C(=O)OCC`, the growth inhibition in assay [1] is 36.6%; in assay [2], -1.6%; in assay [3], 19.8%; in assay [4], -14.8%; in assay [5], 9%.
For `COc1c2occc2cc2ccc(=S)oc12` the same measures were 13.2%, -10.4%, 7.35%, -4.6% and 23.1%.
The like results for `Cc1cccc[n+]1CC(=O)c1ccc(Cl)cc1` were, in that order, -8.05%, 3.25%, 1.05%, -44.8% and 3.65%.
`COC(=O)c1ccccc1/C=C1\Cc2ccc3c(c2C1=O)CCCC3`: the growth inhibition in assay [1] was -30.9%; in assay [2] it was -52.6%; in assay [3] it was -18.9%; in assay [4] it was -7.4%; in assay [5], -25.2%.
For `CC(=O)c1cc2c(Br)cccc2oc1=O` the same measures were -38%, -42.4%, -32.5%, -3.3% and -36.2%.
For `C/C=C1\OC(n2cnc3c(N)ncnc32)C(O)C1O` (centres undefined) the same measures were -0.3%, -11.8%, -14.9%, 2.5% and -1.8%.
For `BrCCCC1OCCO1`, the growth inhibition in assay [1] is 93.8% (active); in assay [2] it was 53%; in assay [3] it was 85.8% (active); in assay [4], 43.5%; in assay [5] it was 60.2%.
For `CC[n+]1[b-](C(C)(C)C)n(/N=C/C(C)(C)C)[b-](C(C)(C)C)[n+]1CC`, the growth inhibition in assay [1] is 0.7%; in assay [2], -13.2%; in assay [3] it was -19.9%; in assay [4], 20.4%; in assay [5], 4.95%.
For `CC(=O)CC(=O)Nc1ccc(Cc2ccc(NC(C)=O)cc2)cc1` the same measures were 8.3%, 9.8%, 10%, 5.55% and 21.8%.
With `O=C(NC1(C(=O)O)CC1c1ccccc1)c1ccccc1` (centres undefined), the growth inhibition in assay [1] was -1.2%; in assay [2], 21%; in assay [3], 0.05%; in assay [4] it was -10.2%; in assay [5], 42.8%.
For the compound `CC1C(=O)OC2CC[N+]3(C(=O)C(F)(F)F)CC4OC4(COC(=O)C(C)(O)C1(C)O)C23` (centres undefined), the growth inhibition in assay [1] was -13.2%; in assay [2], -32%; in assay [3], -12.8%; in assay [4], 2.2%; in assay [6], 0.65%; in assay [5], -8.9%.
For the compound `C1CCC2C(C1)CCCC2CC1CCCC2CCCCC21` (centres undefined), the growth inhibition was -11.2% in assay [1]; 1.1% in assay [2]; -10.3% in assay [3]; -17.5% in assay [4]; -4.65% in assay [5].
For `CN(C)CCC(OC(=O)c1ccccc1Cl)c1ccccc1` (centres undefined) the same measures were -6.9%, 10.1%, 13.7%, 17.2% and 13.1%.
With `C[C@]12CCC(=O)C=C1CC[C@@H]1C2=CC[C@]2(C)/C(=C\CO)CC[C@@H]12`, the growth inhibition in assay [1] is 7.5%; in assay [2], -14.4%; in assay [3] it was 10.8%; in assay [4], -5.4%; in assay [5], 9.4%.
Regarding `C(=NCc1ccccc1)c1ccccc1-c1ccccc1C=NCc1ccccc1`, the growth inhibition is 98% (active) in assay [1]; 98.7% (active) in assay [2]; 98.8% (active) in assay [3]; 91.8% (active) in assay [4]; 98.1% (active) in assay [5].
For `CN(C)S(=O)(=O)C(C(N)=O)c1ccccc1` (centres undefined) the same measures were -8.75%, 10.6%, 19.4%, -14.9% and 10.4%.
The like results for `N/C(=N\O)c1c(Br)n(C2OC(CO)C(O)C2O)c2ncnc(N)c12` (centres undefined) were, in that order, 12.1%, 11.7%, 4.7%, 10.8% and 1.75%.
For `COc1cc(Br)cc2nc(-c3cccs3)oc12` the same measures were -15.3%, -46.9%, -62.2%, -24.6% and -32.5%.
On to `Cc1cncc(NS(=O)(=O)c2ccc(N)cc2)n1`, for which the growth inhibition was 0.7% in assay [1]; 8.7% in assay [2]; -5.45% in assay [3]; -13.9% in assay [4]; 6.9% in assay [5].
The like results for `COCCOC(=O)c1ccc(C(N)=NC2CCCCC2)cc1` were, in that order, -1.2%, 4.25%, 3.9%, 0.95% and -0.7%.
Regarding `CN(C)C(=O)Sc1ccc([N+](=O)[O-])cc1Cl`, the growth inhibition was 15.4% in assay [1]; 4.6% in assay [2]; 5.7% in assay [3]; 14.6% in assay [4]; 16.8% in assay [5].
The like results for `C[C@H]1CCCCC[C@@H]2CC(=O)CC2C(=O)CCC(=O)O1` (some centres undefined) were, in that order, 17.6%, -4.25%, -10.6%, 8.05% and 12.7%.
As for `O=C1NC(CN2CCCCC2)C(=O)NC1CN1CCCCC1` (centres undefined), the growth inhibition in assay [1] is -1.1%; in assay [2], -13.4%; in assay [3] it was 8.7%; in assay [4] it was -8.7%; in assay [5] it was 0%.
`O=C(CC(O)(C(F)(F)F)C(F)(F)F)c1ccc(Br)cc1`: the growth inhibition in assay [1] was 4.35%; in assay [2], 19.6%; in assay [3], 5.45%; in assay [4] it was -8.25%; in assay [6], 14.1%; in assay [5], 49.4%.
Consider `O=C(CSc1c2ccccc2nc2ccccc12)Nc1ccccc1-c1ccccc1NC(=O)CSc1c2ccccc2nc2ccccc12`, for which the growth inhibition in assay [1] is 27.4%; in assay [2], 9.75%; in assay [3], 18.6%; in assay [4] it was 6.9%; in assay [5], 34.5%.
For the compound `O=c1[nH]c(-c2ccc(Cl)cc2)cs1`, the growth inhibition in assay [1] was -1.25%; in assay [2], -14.8%; in assay [3], -7%; in assay [4], -5.65%; in assay [5] it was -16.1%.
The like results for `C=CCOC(=O)CC(O)(CC(=O)OCC=C)C(=O)OCC=C` were, in that order, -3.4%, -17.9%, -11.8%, -35.5% and -12.2%.
For `CCCCCCCCCCCCCCCCNc1nc(=O)n(C2CC(O)C(COP(=O)(O)OC3CC(n4cc(F)c(=O)[nH]c4=O)OC3CO)O2)cc1F` (centres undefined) the same measures were -2.05%, -6.05%, -25.9%, 0.95% and -31.6%.
`c1cc(OCCOc2cccc3ocnc23)c2ncoc2c1`: the growth inhibition was -12.8% in assay [1]; -15.6% in assay [2]; -5.85% in assay [3]; -14.8% in assay [4]; 0.65% in assay [5].
The like results for `COc1ccc(CN2CCCN(Cc3ccc(OC)cc3OC)C2c2cccc(OC)c2O)c(OC)c1` were, in that order, 20.6%, 16.6%, 12.6%, 16% and 6.5%.
As to `CC1CC(C)C2=NOS3=C2C1=NO3` (centres undefined), the growth inhibition in assay [1] is 43.3%; in assay [2], 16.6%; in assay [3] it was 36.1%; in assay [4], 21.4%; in assay [5] it was 22.9%.
As to `CC(C)=NOC(=O)Nc1ccccc1`, the growth inhibition in assay [1] was 44.4%; in assay [2], -19.8%; in assay [3] it was 14.9%; in assay [4], -15.4%; in assay [6], 1.7%; in assay [5], 33.9%.
Take `[Cl][Pt+2][Cl].[NH-]CC1([NH-])CCCCC1`: the growth inhibition in assay [1] is -10.2%; in assay [2], 14.1%; in assay [3], -19.6%; in assay [4] it was -2.8%; in assay [5] it was -31.9%.
The like results for `NC(=O)c1ccccc1N=NNc1ccccc1` were, in that order, 17.5%, -4.65%, 2.8%, -28.5% and 16.1%.
The like results for `CC(=O)OCC1OC(N2C(=O)C(=O)c3cc(C)ccc32)C(OC(C)=O)C(OC(C)=O)C1OC(C)=O` (centres undefined) were, in that order, 59.8%, 10.2%, 5.85%, 1.7% and 33.4%.
